According to PubChem BioAssay (Tox21):
Results filed as inconclusive are left out. Active and inactive are the calls of the source. Unless noted, calls follow the shape of the full dose curve.

Legend:
[1] = qHTS assay to identify small molecule agonists of the vitamin D receptor (VDR) signaling pathway - cell viability counter screen (AID 743224; active = well fitted curve in the direction sought with a large enough effect in the repeat runs; an effect the other way counts as inactive or inconclusive; also: nearly all actives have a fitted effect of over 50% in size; also: potency is read from the fitted curve at half-maximal effect; as to activity change, negative = cytotoxicity: series mostly up to about 63 µM; % is scaled to controls: 0 for no effect and ±100 for the full control effect)
Outline: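 VDR-bla cells, 4 h after plating, exposed to compounds for 16 h at 37C; viability then read in the same wells as CellTiter-Glo luminescence after 30 min at room temperature, following the bla FRET read.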

[2] = qHTS assay to identify small molecule antagonists of the vitamin D receptor (VDR) signaling pathway - cell viability counter screen (AID 743225; active = well fitted curve in the direction sought with a large enough effect in the repeat runs; an effect the other way counts as inactive or inconclusive; also: % is scaled to controls: 0 for no effect and ±100 for the full control effect; nearly all actives have a fitted effect of over 50% in size)
Outline: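 In this counter screen, VDR-bla HEK 293T cells receive test compound plus 3 nM final calcitriol for 16 h at 37C. Room-temperature steps of 2 h with the beta-lactamase substrate, then 30 min with CellTiter-Glo, precede the luminescence read.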

[3] = qHTS assay to identify small molecule agonists of the NFkB signaling pathway - cell viability counter screen (AID 1159515); also: nearly all actives have a fitted effect of over 55% in size; also: potency is read from the fitted curve at half-maximal effect; as to activity, negative = cytotoxic: series mostly up to about 61 µM; % is scaled to controls: 0 for no effect and ±100 for the full control effect
Outline: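 NFkB-bla ME-180 cells, 2,000/well, plated overnight at 37 C; compound added for 5 hr at 37 C. Viability read in the same wells as the bla reporter, by CellTiter-Glo luminescence after 30 min at room temperature.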

[4] = qHTS assay to identify small molecule agonists of the endoplasmic reticulum stress response signaling pathway (AID 1159516; active = well fitted activation curve with a large enough effect in the signal ratio in the repeat runs, not every such curve was filed as active; the % refers to the signal ratio; also: potency is read from the fitted curve at half-maximal effect; as to activation: % is scaled to controls: 0 for no effect and ±100 for the full control effect)
Outline: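 CellSensor ESRE-bla HeLa cells, 1,500 per well, plated overnight, then exposed to compounds for 5 hr at 37 C. Beta-lactamase reporter read with LiveBLAzer B/G FRET substrate after 2 hr at room temperature, 405 nm excitation, 460 and 530 nm emission.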

[5] = qHTS assay to identify small molecule agonists of the endoplasmic reticulum stress response signaling pathway - cell viability counter screen (AID 1159517); also: nearly all actives have a fitted effect of over 50% in size; also: potency is read from the fitted curve at half-maximal effect
Outline: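 CellTiter-Glo was added to wells already read for beta-lactamase FRET, and luminescence was recorded 30 min later. Cells: ESRE-bla HeLa, 1,500 per well, compound exposure 5 hr at 37 C.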

[6] = qHTS assay to identify small molecule antagonists of the retinoid-related orphan receptor gamma (ROR-gamma) signaling pathway - cell viability counter screen (AID 1159520; active = well fitted curve in the direction sought with a large enough effect in the repeat runs; an effect the other way counts as inactive or inconclusive; also: nearly all actives have a fitted effect of over 50% in size; also: potency is read from the fitted curve at half-maximal effect)
Outline: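 Tet-on ROR gamma CHO cells (1,000/well) were plated 4 hr, given compounds in DMSO for 2 hr at 37 C, then induced with 1 uM final doxycycline for 16 hr. Viability was read as ATP by CellTiter-Glo luminescence after 30 min.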

[7] = target: Nuclear receptor ROR-gamma (Homo sapiens) (UniProt P51449); assay: qHTS assay to identify small molecule antagonists of the retinoid-related orphan receptor gamma (ROR-gamma) signaling pathway (AID 1159521; active = well fitted curve in the direction sought with a large enough effect in the repeat runs; an effect the other way counts as inactive or inconclusive; also: nearly all actives have a fitted effect of over 50% in size; also: potency is read from the fitted curve at half-maximal effect)
Outline: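 Screening format: cell-based luciferase reporter in CHO cells with doxycycline-inducible RORγ. Compound pre-exposure lasts 2 h, doxycycline is 1 uM final, induction runs 16 h at 37 C, and ONE-Glo luminescence is read.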

[8] = qHTS assay to identify small molecule agonists of the AP-1 signaling pathway - cell viability counter screen (AID 1159525); also: nearly all actives have a fitted effect of over 55% in size
Outline: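 ME-180 AP-1-bla, 2500 cells/well, Opti-MEM + 0.5% dialyzed FBS; overnight 37 °C; cpd 15-pt titration, 5 h 37 °C; CellTiter-Glo 30 min RT; luminescence read; normalised to TOAB and DMSO controls.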

[9] = qHTS assay to identify small molecule agonists of the AP-1 signaling pathway (AID 1159526); also: % is scaled to controls: 0 for no effect and ±100 for the full control effect
[10] = target: Retinoic acid receptor RXR-alpha (Homo sapiens) (UniProt P19793); assay: qHTS assay to identify small molecule agonists of the RXR signaling pathway (AID 1159527); also: nearly all actives have a fitted effect of over 35% in size; also: potency is read from the fitted curve at half-maximal effect
Sequence of Retinoic acid receptor RXR-alpha (Homo sapiens) (P19793 whole entry, looked up): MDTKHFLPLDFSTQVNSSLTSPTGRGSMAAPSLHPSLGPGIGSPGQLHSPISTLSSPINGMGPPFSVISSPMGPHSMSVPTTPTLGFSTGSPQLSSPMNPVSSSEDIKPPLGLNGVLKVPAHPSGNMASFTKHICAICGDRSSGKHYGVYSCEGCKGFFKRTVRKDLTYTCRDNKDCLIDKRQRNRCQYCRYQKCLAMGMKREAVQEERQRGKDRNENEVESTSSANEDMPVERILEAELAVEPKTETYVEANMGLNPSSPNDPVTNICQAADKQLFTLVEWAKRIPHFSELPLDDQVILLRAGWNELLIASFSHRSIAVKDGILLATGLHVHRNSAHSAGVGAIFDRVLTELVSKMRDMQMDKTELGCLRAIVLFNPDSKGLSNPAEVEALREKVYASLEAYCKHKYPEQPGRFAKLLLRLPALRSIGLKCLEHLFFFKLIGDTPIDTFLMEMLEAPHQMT
Outline: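 Fluorescence ratio readout (460 vs 530 nm) from GeneBLAzer RXR-alpha HEK 293T cells after 16 hr compound treatment; cells seeded 5 hr beforehand in low-serum, charcoal-stripped medium.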

CCN(CC)CCN1C(=O)CN=C(c2ccccc2F)c2cc(Cl)ccc21
inactive: Potency [1] | Potency [2] | Potency [3] | Potency [4] | Potency [5] | Potency [6] | Potency [7] | Potency [8] | Potency [9]

CC(=O)[O-].CC(=O)[O-].CC(=O)[O-].[Sb+3]
inactive: activity change, negative = cytotoxicity [1] -16.2% [at 5.95 µM] | viability change, negative = cytotoxic [2] 0.879% [at 6.95 µM] | activity, negative = cytotoxic [3] -2.51% [at 6.95 µM] | activation [4] 3.53% [at 6.95 µM] | activity change, negative = cytotoxicity [5] -11.4% [at 6.95 µM] | activity, negative = cytotoxicity [6] 1.09% [at 3.27 µM] | viability change, negative = cytotoxic [8] -1.02% [at 2.72 µM] | activation [9] -1.15% [at 2.72 µM] | activation [10] -1.11% [at 2.71 µM]

CNC(=O)Oc1cc(C)cc(C(C)C)c1
inactive: Potency [1] | Potency [2] | Potency [3] | Potency [4] | Potency [5] | Potency [6] | Potency [8] | Potency [9]
active: Potency [10] 11 µM

CCC[CH2][Sn]([CH2]CCC)([O]C(C)=O)[O]C(C)=O
inactive: Potency [2] | Potency [4]
active: Potency [3] 11.1 µM | Potency [5] 1.97 µM | Potency [6] 0.0978 µM | Potency [7] 0.0692 µM

Nc1ccc(Cl)cc1C(=O)c1ccccc1F
inactive: Potency [1] | Potency [2] | Potency [3] | Potency [4] | Potency [5] | Potency [6] | Potency [7] | Potency [8]

O=C(Nc1ccc(F)cc1F)c1cccnc1Oc1cccc(C(F)(F)F)c1
inactive: Potency [1] | Potency [2] | Potency [3] | Potency [4] | Potency [5] | Potency [6] | Potency [7] | Potency [8]

O=P(Cl)(Cl)Cl
inactive: Potency [1] | Potency [2] | Potency [3] | Potency [4] | Potency [5] | Potency [6] | Potency [8] | Potency [9] | Potency [10]

CCOP(=O)(Sc1ccccc1)Sc1ccccc1
inactive: Potency [1] | Potency [2] | Potency [3] | Potency [4] | Potency [5] | Potency [6] | Potency [7] | Potency [8]

O=S(=O)(O)F
inactive: Potency [1] | Potency [2] | Potency [3] | Potency [4] | Potency [5] | Potency [6] | Potency [8] | Potency [9] | Potency [10]

O=c1c2ccccc2c(=O)c2c1cc(Cl)c1[nH]c3c([nH]c12)c(Cl)cc1c(=O)c2ccccc2c(=O)c13
inactive: Potency [1] | Potency [3] | Potency [4] | Potency [5] | Potency [6] | Potency [7] | Potency [8] | Potency [10]

C1=CCC=C1
inactive: Potency [1] | Potency [2] | Potency [3] | Potency [4] | Potency [5] | Potency [6] | Potency [7] | Potency [8]

O=C(O)[C@H](O)[C@@H](O)C(=O)O
inactive: Potency [1] | Potency [2] | Potency [3] | Potency [4] | Potency [5] | Potency [6] | Potency [7] | Potency [8] | Potency [9]

CCCCN(CCCC)C(=S)[S-].CCCCN(CCCC)C(=S)[S-].[Ni+2]
inactive: Potency [1] | Potency [2] | Potency [3] | Potency [4] | Potency [5] | Potency [6] | Potency [8] | Potency [9] | Potency [10]

O=C(CCCCl)c1ccc(F)cc1
inactive: Potency [1] | Potency [2] | Potency [3] | Potency [4] | Potency [5] | Potency [6] | Potency [8] | Potency [9] | Potency [10]

CCN(CC)C(=O)N[C@@H]1C=C2c3cccc4[nH]cc(c34)C[C@@H]2N(C)C1
inactive: Potency [1] | Potency [2] | Potency [3] | Potency [4] | Potency [5] | Potency [6] | Potency [8] | Potency [9]

C=CCOC(=O)c1ccccc1N
inactive: Potency [1] | Potency [2] | Potency [3] | Potency [4] | Potency [5] | Potency [6] | Potency [8] | Potency [9]

C[C@H]1[C@H](c2ccc(Cl)cc2)SC(=O)N1C(=O)NC1CCCCC1
inactive: Potency [3] | Potency [4] | Potency [5] | Potency [8] | Potency [9]
active: Potency [7] 48.6 µM

CC1=C2C[C@H]3[C@@H](CC=C4C[C@@H](O)CC[C@@]43C)[C@@H]2CC[C@]12O[C@@H]1C[C@H](C)CN[C@H]1[C@H]2C
inactive: Potency [1] | Potency [2] | Potency [3] | Potency [4] | Potency [5] | Potency [6] | Potency [8]

C=Cc1cccc(CCl)c1
inactive: Potency [1] | Potency [2] | Potency [3] | Potency [4] | Potency [5] | Potency [6] | Potency [8] | Potency [9]

C[C@]12CC[C@H]3[C@@H](CCC4=CC(=O)CC[C@@H]43)[C@@H]1CC[C@@H]2OC(=O)CCc1ccco1
active: Potency [1] 21.1 µM
inactive: Potency [3] | Potency [4] | Potency [5] | Potency [6] | Potency [8]

CN1[C@@H]2CC[C@H]1CC(O)C2 (stereo not given in full)
inactive: Potency [1] | Potency [2] | Potency [3] | Potency [4] | Potency [5] | Potency [6] | Potency [8] | Potency [9]

Oc1ccc2[nH]cc(CCCCN3CC=C(c4ccccc4)CC3)c2c1
active: Potency [4] 4.25 µM
inactive: Potency [1] | Potency [2] | Potency [3] | Potency [5] | Potency [6] | Potency [8]

CN1CCc2cc(Cl)c(O)cc2[C@H]2c3ccccc3CC[C@@H]21
inactive: Potency [1] | Potency [2] | Potency [3] | Potency [4] | Potency [5] | Potency [6] | Potency [8] | Potency [9]

c1ccc(Nc2ccc(Nc3ccccc3)cc2)cc1
inactive: Potency [2] | Potency [3] | Potency [4] | Potency [5] | Potency [6]

CC1(C)C(C=C(Cl)Cl)C1C(=O)OC(C#N)c1ccc(F)c(Oc2ccccc2)c1 (stereo not given)
inactive: Potency [1] | Potency [3] | Potency [4] | Potency [5] | Potency [6] | Potency [8]

NC(=O)C(Cl)Cl
inactive: Potency [1] | Potency [2] | Potency [3] | Potency [4] | Potency [5] | Potency [6] | Potency [8] | Potency [9]

[O-][Cl+3]([O-])([O-])O
inactive: Potency [1] | Potency [3] | Potency [4] | Potency [5] | Potency [6] | Potency [8] | Potency [9]
